# Shown are actives, neighbours in structure and some others; about 2.4% of the full set was active somewhere.
# SENP8 block-1 = inhibitors of human SENP8 protease; recombinant SENP8, Nedd8 substrate fluorescence; inhibition, % at 20 µM; 360,000 tested, 0.64% active; in the data active means inhibition mostly above about 40%, no sharp cut-off; inactive means mostly below about 27%
# SENP8 block-2 = inhibitors of human SENP8 protease; inhibition, % at 10 µM; 330,000 tested, 1.2% active; purified SENP8, Z-RLRGG-aminoluciferin cleavage, luminescence; Q96LD8; in the data active means inhibition above about 50%
# Platelet DG rel = platelet dense granule release activity; human platelet-rich plasma, SFLLRN dense granule ATP release, luminescence; inhibition, %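 (compounds screened at 7.5 µM in platelet-rich plasma)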; 300,000 tested, 0.22% active; AID 1663;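 active means mean replicate score, as percent of positive control, at or above 50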
# SENP6 block = SENP6 protease inhibition. 330,000 tested, 1.8% active. Q9GZR1. Recombinant SENP6 catalytic domain, aminoluciferin luminescence. inhibition, % at 10 µM. AID 2599;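 active means inhibition above about 50% at the single tested dose, limit read from the data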;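 further: plate controls were DMSO wells with enzyme for no effect and DMSO wells lacking enzyme for full effect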
# SENP7 block = inhibitors of human SENP7 protease; inhibition, % at 5 µM; Q9BQF6; 330,000 tested, 1.5% active; recombinant SENP7, Z-RLRGG-aminoluciferin luminescence, 40 min;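 active means inhibition above about 50% at the single test dose, limit read from the data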;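 further: plate controls were DMSO with enzyme for no effect and no enzyme buffer wells for full effect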
# Target sequence (Q9BQF6 706-1050 limits assumed): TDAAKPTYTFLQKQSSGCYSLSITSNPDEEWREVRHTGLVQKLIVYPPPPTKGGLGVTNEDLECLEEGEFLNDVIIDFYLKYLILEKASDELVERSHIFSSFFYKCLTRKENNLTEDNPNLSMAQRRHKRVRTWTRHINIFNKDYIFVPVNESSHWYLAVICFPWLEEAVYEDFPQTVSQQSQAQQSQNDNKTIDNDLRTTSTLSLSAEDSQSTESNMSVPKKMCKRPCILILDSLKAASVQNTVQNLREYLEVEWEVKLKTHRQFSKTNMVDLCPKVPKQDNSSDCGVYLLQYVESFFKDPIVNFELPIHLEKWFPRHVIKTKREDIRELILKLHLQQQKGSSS
# SENP8 conf = confirmation of human SENP8 protease inhibitors; shares compounds with SENP7 block; Recombinant SENP8, Z-RLRGG-aminoluciferin luminescence, 60 min; inhibition, % at 12.5 µM; 6,200 tested, 40% active;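 active means mean inhibition across replicates above about 50%, limit read from the data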
# SENP6 conf = confirmation of human SENP6 protease inhibitors | AID 488915 | recombinant SENP6, Z-RLRGG-aminoluciferin luminescence | 6,200 tested, 58% active | shares compounds with SENP7 block | inhibition, % at 12.5 µM
# SENP7 confirm = confirmation of human SENP7 protease inhibitors; shares compounds with SENP7 block; recombinant SENP7, Z-RLRGG-aminoluciferin luminescence, 40 min; inhibition, % at 12.5 µM; 6,200 tested, 69% active; AID 488917
# Casp3 select = caspase-3 inhibition (SENP selectivity assay); shares compounds with SENP7 block; purified caspase-3, Z-DEVD-aminoluciferin luminescence, 60 min; inhibition, % at 12.5 µM; 6,200 tested, 60% active; AID 488918;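 active means mean inhibition above about 50%, limit read from the data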;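 further: plate controls were enzyme with DMSO for no effect and wells without caspase-3 for full effect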
# Target sequence (P42574 28-227 limits assumed): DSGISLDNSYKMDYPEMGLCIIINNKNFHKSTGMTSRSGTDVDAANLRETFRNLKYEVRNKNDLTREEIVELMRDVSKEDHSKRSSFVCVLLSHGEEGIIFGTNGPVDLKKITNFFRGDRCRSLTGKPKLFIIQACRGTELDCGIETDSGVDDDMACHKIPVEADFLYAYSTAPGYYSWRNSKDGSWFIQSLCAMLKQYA
# Luc interf = interferes with luciferase luminescence in SENP counter-screen; inhibition, % at 12.5 µM; 6,200 tested, 39% active; shares compounds with SENP7 block; Pre-incubated SENP8/Z-RLRGG-aminoluciferin, luciferase luminescence interference;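 active means mean inhibition above about 50% when retested at one dose, limit read from the data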;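 further: plate controls were DMSO wells with completed reaction for no effect and substrate without enzyme for full effect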
# Starred values were filed as active, the others as inactive; . = no result given.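 How the source made its calls, unless noted: active means mean inhibition above about 50% in the one-dose retest (limit read from the data); inactive means the rest.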
SMILES,SENP8 block-1,SENP8 block-2,Platelet DG rel,SENP6 block,SENP7 block,SENP8 conf,SENP6 conf,SENP7 confirm,Casp3 select,Luc interf
c1ccc(OCc2nc3ccccc3[nH]2)cc1,9,31,0,61*,54*,50,51*,85*,82*,68*
CCc1ccc(CNC(=O)C2CCN(S(=O)(=O)N3CCCC3)CC2)cc1,10,-7,1,-12,8,.,.,.,.,.
CC1(C)OC2C(O1)[C@@H](CO)O[C@H]2n1cnc2c(N)ncnc21 (some centres not stated),20,-1,8,-13,-1,.,.,.,.,.
Cc1ccc(C(=O)N=c2sccn2C)cc1C,-195,67*,15,82*,83*,70*,70*,94*,86*,81*
Brc1ccc(-c2nc(N/N=C/c3cccnc3)c3ccccc3n2)cc1,-105,85*,72*,90*,90*,5,5,2,5,3
Cc1cccnc1NC(=O)c1cc2ccccc2oc1=O,-20,5,14,20,91*,53*,52*,80*,68*,24
O=C(Nc1ccc(Nc2ccccc2)cc1)Nc1ccccc1Cl,-1,86*,14,88*,85*,71*,89*,99*,56*,63*
O=C(NC1=NCCS1)c1ccccc1,6,-4,1,9,9,.,.,.,.,.
COC(=O)c1ccc(-c2nc3cc(Cl)c(N)cc3s2)cc1,-409,28,26,63*,97*,-18,-4,18,38,-5
COc1ccc(NC(=O)c2cnn(-c3ccccc3)c2C)cc1,10,80*,59*,90*,90*,-8,82*,97*,92*,56*
CCCCCCN1C=CC(=C2C(=O)c3ccccc3C2=O)C=C1,17,85*,8,87*,76*,2,2,-4,-5,-2
CC1=CC(c2ccccc2)=Nc2ccc(C)cc2N1,-34,46,3,60*,8,55*,28,66*,81*,80*
CSc1nc2ccc3nc(NC(=O)c4cccs4)sc3c2s1,-250,11,10,31,-5,.,.,.,.,.
Oc1ccc(Cl)cc1C1=NNC(c2cccs2)C1 (configuration not stated),-91,-4,8,3,-4,.,.,.,.,.
Cc1ccc(N=Nc2ccc(O)cc2)c(Br)c1,16,56*,5,64*,20,74*,73*,86*,23,69*
CC(=O)Nc1nc(=O)c2ccccc2s1,16,-5,11,-5,2,.,.,.,.,.
COc1cccc(NC(=O)CN(C)C(=O)CN2C(=O)c3ccc([N+](=O)[O-])cc3C2=O)c1,26,-3,-5,6,7,.,.,.,.,.
OC(CN1CCN(c2cccc(Cl)c2)CC1)c1ccccc1 (configuration not stated),9,-1,-1,-13,5,.,.,.,.,.
O=C(O)c1cccc(NS(=O)(=O)c2cc(S(=O)(=O)c3ccc(Cl)cc3)ccc2Cl)c1,12,1,-4,6,-2,.,.,.,.,.
O=C(NCc1ccccc1Cl)C1CCN(c2cnccn2)CC1,-388,1,-1,-2,2,.,.,.,.,.
Cc1cc(N/C=C/C(=O)c2ccccc2)ccc1Br,-230,62*,10,67*,80*,24,16,7,38,1
CC1Cc2cc(/C=C3/SC(=S)N(C)C3=O)ccc2O1 (configuration not stated),25,61*,1,74*,63*,10,20,38,52*,-5
CCCCN(CC)c1nc(N)c2c(N)nc(OCC)cc2c1C#N,-276,66*,-1,67*,24,-3,13,2,-6,-5
COc1cc(OC)cc(-c2nc3ccccc3c(=O)o2)c1,14,-6,34,-12,-5,.,.,.,.,.
Cc1ccc(-c2ccc(C(=O)O)c(C)n2)cc1,10,-1,4,14,-4,.,.,.,.,.
SMILES,SENP8 block-1,SENP8 block-2,Platelet DG rel,SENP6 block,SENP7 block,SENP8 conf,SENP6 conf,SENP7 confirm,Casp3 select,Luc interf
COCCN1C(=O)CSCC1(C)C(=O)Nc1ccc2c(c1)OCCO2 (configuration not stated),18,.,.,.,.,.,.,.,.,.
O=C(C[C@H]1CC[C@H]2[C@@H](COC[C@@H](O)CN2C(=O)c2cnccn2)O1)NCc1ccc(Oc2ccccc2)cc1,19,.,.,.,.,.,.,.,.,.
O=C(O)c1cccc(-c2nnn(Cc3ccccc3Cl)n2)c1,18,56*,-4,82*,43,12,83*,94*,44,44
[O-][n+]1ccccc1/C=C/c1ccccc1,-252,-2,-3,-21,12,.,.,.,.,.
CSc1ccccc1NC(=O)Nc1ccccc1,12,66*,12,90*,81*,5,82*,43,83*,83*
O=Cc1c(-c2ccccc2)cc2oc3ccccc3cc1-2,16,78*,6,67*,65*,19,13,8,19,-1
Cc1ccc(NC(=O)c2cc3ccccc3o2)cc1S(=O)(=O)N(C)C,12,.,.,.,.,.,.,.,.,.
O=C1c2ccccc2-c2nc3ccccc3n21,-33,-29,-25,15,3,.,.,.,.,.
CN(C)CCn1c2c(c(SCC(=O)NCc3ccccc3)nc1=O)CCCC2,13,4,0,-16,3,.,.,.,.,.
O=C(COC(=O)c1ccc([N+](=O)[O-])s1)NCc1ccccc1,12,62*,-4,73*,48,58*,72*,21,-1,-8
Cc1ccc(/C=C/C(=O)c2ccc(N3CCOCC3)cc2)s1,-12,68*,45,81*,35,-1,33,33,16,0
COC(=O)CSc1nnc(-c2ccc(S(=O)(=O)N3CCCC3)cc2)o1,0,1,25,7,-2,.,.,.,.,.
Nc1c(SCCC(=O)O)ccc2c1C(=O)c1ccccc1C2=O,31,84*,2,89*,45,93*,93*,98*,94*,92*
CCCCOc1ccc(-c2nnc(-c3ccncc3)o2)cc1,-270,1,6,12,15,.,.,.,.,.

# Compound activity as filed in PubChem.
